Assay outcomes from PubChem.
IEC-6 tox = IEC-6 cytotoxicity, counter-screen for KLF5 inhibitors; luminescence viability; inhibition, % at 5 µM; hit rate 0.78% among 290,000; in the data active = inhibition above about 22%;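 note: 0% = plate median of test compound wells and 100% = cytotoxic reference compound wells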
BaF3 parental = counter-screen for JAK2V617F inhibitors: parental Ba/F3 viability inhibitors | CellTiter-Glo ATP luminescence | inhibition, % at 5.6 µM | hit rate 1.1% among 220,000 | AID 1486;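 active = inhibition above a per-campaign cutoff, the mean inhibition of all tested compounds plus 3 SD, cut at about 27% in these data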;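 note: 0% = DMSO wells and 100% = JAK Inhibitor I control wells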
aSyn UTR inh = 5' untranslated region of α-synuclein, MLPCN primary screen; alpha-synuclein 5'UTR reporter, inhibitor activity; hit rate 0.82% among 300,000; inhibition, % (tested at 7.5 µM); AID 1813; in the data active = inhibition above about 60%;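 note: H4 neuroglioblastoma cells stably carrying SNCA 5'UTR luciferase fusion; 0% = DMSO wells and 100% = positive control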
Ba/F3 V617F tox = loss of viability in JAK2V617F-driven Ba/F3 cells; hit rate 1.1% among 220,000; inhibition, % at 5.6 µM; Ba/F3 EpoR-JAK2V617F viability, ATP luminescence; AID 1446;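 active = inhibition above the campaign mean plus 3 SD over all tested compounds, cut at about 24% in these data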;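 note: cytokine-independent growth of Ba/F3 cells driven by EpoR plus mutant JAK2; 0% = DMSO-treated cells and 100% = JAK inhibitor I control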
KLF5 inhibitor = kruppel-like factor 5 inhibition. AID 1700. inhibition, % at 5 µM. hit rate 0.23% among 290,000. DLD-1 KLF5 promoter-luciferase reporter, luminescence;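 active = inhibition above a per-plate limit of that plate's mean compound inhibition plus 3 SD, cut at about 60% in these data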;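 note: 0% = DMSO wells and 100% = LY294002 at 200 µM; higher means less KLF5 promoter-driven luciferase light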
APP transl inh = APP translation inhibition. SH-SY5Y APP 5'UTR-luciferase reporter, luminescence. inhibition, % at 2 µM. hit rate 0.82% among 190,000. AID 1285;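 active = inhibition above a set limit, derived from the sample mean plus 3 SD, cut at about 45% in these data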
The depositor's hits bear a star; nt = not tested or not shown. In the library only some 2.2% were active in any assay of this set; here they are far more common.

SMILES | IEC-6 tox | BaF3 parental | aSyn UTR inh | Ba/F3 V617F tox | KLF5 inhibitor | APP transl inh
CCn1c2ccccc2c2cc(NC(=O)COc3ccc(OC)cc3)ccc21 | 5 | 4 | 15 | -1 | -37 | 3
CN(C)CCOC(=O)C1(c2ccccc2)CCCC1 | 4 | 0 | 6 | -5 | -44 | -18
Nc1ccc(Br)c2cccnc12 | 11 | 9 | -16 | -3 | 15 | 6
CC1(C)OC(=O)C(=NNc2ccc(O)cc2)C(=O)O1 | 0 | 53* | nt | 36* | -37 | 9
Cc1ccccc1NC(=O)c1cc(S(=O)(=O)N2CCOCC2)cn1C | -6 | nt | -17 | nt | -12 | nt
Cc1ccc(NC(=S)NC(NC(=O)c2ccco2)C(Cl)(Cl)Cl)cc1 (stereo unspecified) | -1 | 3 | -7 | 2 | -20 | 12
CCCCc1ccc(S(=O)(=O)NCCc2ccncc2)cc1 | 7 | 7 | 5 | 1 | -22 | 9
COC(OC)c1ccc(C#N)c(=O)[nH]1 | 3 | 8 | -4 | 7 | -17 | 46*
COC(=O)c1nnn(-c2nc(N(C)C)nc(N(C)C)n2)c1C | 8 | 2 | 11 | -2 | -3 | 12
CCOC(=O)N1CCN(c2c(NCc3ccc(F)cc3)c(=O)c2=O)CC1 | 8 | 31* | -16 | 16 | 41 | nt
CCCCCCc1c(C)c2ccc(OCC(=O)N[C@@H](Cc3ccccc3)C(=O)O)cc2oc1=O | -2 | nt | 14 | nt | -10 | nt
Cc1ccc(-c2nc3cnccn3c2Nc2ccc3c(c2)OCO3)o1 | -7 | 1 | 20 | -4 | -3 | 9
CC(C)NC(=O)NC(=O)COc1cccc2c1OC(C)(C)C2 | 0 | 3 | 15 | 0 | -14 | -5
COc1cc(-c2cc(=O)c3c(O)c(OC)c(OC)c(O)c3o2)ccc1O | -3 | -6 | 87* | 1 | 5 | 12
CN(CCCN1CCCCC1)C(=O)c1cc(COc2ccc(F)cc2F)on1 | 8 | nt | -3 | nt | 17 | nt
COc1cc(CC(=O)NCc2ccc3c(c2)OCO3)cc(OC)c1OC | -4 | 5 | 6 | -2 | -28 | -5
COc1ccc(/C=N/Nc2ncccc2[N+](=O)[O-])c(OC)c1 | 5 | 8 | -122 | 4 | -70 | -137
CCCCCCCNC1=CC(=O)CC(c2ccco2)C1 (stereo unspecified) | 5 | 38* | 13 | 29* | 4 | -19
Cc1sc2ncnc(N3CCN(Cc4ccccc4)CC3)c2c1-c1ccccc1 | -5 | nt | 28 | nt | -34 | nt
C#CC[N+](C)(C)C(C#Cc1ccccc1)CC=C (stereo unspecified) | 1 | 48* | -14 | 26* | 10 | -3
CCCCCCCCCCCCCCCCn1cc[n+](CC(C)=O)c1 | 2 | 75* | nt | 68* | 2 | 20
S=c1sc2c(Cl)ncnc2n1-c1ccccc1 | 7 | 0 | 93* | 0 | -26 | 65*
Cn1nc(C(C)(C)C)cc1C(=O)NCc1cc(F)cc2c1OCOC2 | 9 | 57* | -12 | 44* | -19 | nt
CCn1c(O)c(/C=C2\C=NN=C2c2ccccc2)sc1=S | 2 | 4 | 67* | -2 | -20 | nt
CN1/C(=C/C(=S)NC(=O)C2CCC2)C(C)(C)c2ccccc21 | 5 | 30* | -3 | 6 | -29 | -2
SMILES | IEC-6 tox | BaF3 parental | aSyn UTR inh | Ba/F3 V617F tox | KLF5 inhibitor | APP transl inh
CCOC(=O)c1c(C)[nH]c(-c2csc(N)n2)c1C | 4 | 3 | nt | 3 | 4 | 73*
O=C(CN(Cc1ccccc1)S(=O)(=O)c1ccccc1)N/N=C/c1ccc([N+](=O)[O-])cc1 | -5 | 95* | 8 | 1 | -16 | 10
CCCCSc1nc(C)cc(SCC(=O)N/N=C/c2cccc(OC)c2O)n1 | 0 | 9 | 81* | 2 | 24 | 43
CCn1nnnc1SCC(=O)Nc1ccc(F)cc1 | 0 | nt | -1 | nt | -10 | nt
CC1Cc2ccccc2N1C1=CC(=O)CCC1 (stereo unspecified) | 3 | 66* | -18 | 54* | -14 | -36
O=C(Cn1ncc2c([nH]c3ccccc32)c1=O)NCC1CCN(Cc2ccccc2F)CC1 | -1 | nt | 20 | nt | -11 | nt
CCNc1ccc(C(=O)NN=C2CCCC2)cc1[N+](=O)[O-] | -5 | 6 | -11 | 1 | 3 | 65*
O=C(Cn1c(CO)nc2ccccc21)NC1CCCCCC1 | 0 | 1 | 0 | -1 | -1 | 10
CCCCNc1nc2sc3c(c2c(=O)n1-c1cccc(Cl)c1)CCN(C)C3 | -3 | 68* | nt | 80* | -19 | nt
Cc1ccc(C(=O)/C=C/C(=O)c2ccc(C)cc2)cc1 | -6 | 2 | -8 | -6 | -20 | 66*
Cn1c(CNC(=O)c2ccc(Cl)cc2)nnc1SCC(=O)N1CCOCC1 | 1 | nt | -2 | nt | -8 | nt
Cc1ccc(-c2nc(Nc3cccc(O)c3)c3ccccc3n2)cc1 | -2 | nt | 13 | nt | -25 | nt
CN(C)c1ccc(/C=N/NC(=O)COc2ccccc2)cc1 | -2 | 7 | -32 | 2 | -39 | -12
O=C(CCc1c[nH]c2ccccc12)NCCc1ccc(Cl)cc1 | 5 | nt | 4 | nt | 5 | nt
COc1ccc(-c2c[n+](CC(=O)c3cccs3)c3n2CCC3)cc1 | 2 | 29* | -11 | 19 | -8 | nt
COC(=O)N/N=C/c1sc(N2CCCCC2)nc1-c1cccs1 | 1 | 10 | -14 | 2 | -43 | -1
CN(C)S(=O)(=O)N(CC(=O)Nc1ccc2ccccc2c1)c1ccccc1 | 2 | 1 | -32 | -1 | -27 | -9
CC1=NN(c2ccccc2)C(=O)/C1=C\c1cc(C)n(-c2cccnc2)c1C | -2 | -3 | -12 | 3 | -4 | nt
Cc1cccc(-n2ncc3c(N(C)C4CCCCC4)ncnc32)c1 | nt | nt | 66* | nt | nt | nt
Cc1ccc(-c2nnc3c(C(F)(F)F)nc4ccccc4n23)cc1 | 1 | 4 | 71* | -7 | -33 | -11
Cc1cc(C(=O)CSc2nnc(N)s2)c(C)n1Cc1cccs1 | -1 | 0 | 69* | -1 | -82 | -136
CC(C)(C)C(=O)N1CCc2cc(-c3csc(N)n3)ccc21 | -2 | -1 | 66* | -1 | -12 | -121
CCOc1cc(C2C3=C(CCCC3=O)N(C)C3=C2C(=O)CCC3)cc(Cl)c1O | 6 | 58* | 9 | 58* | -9 | -42
COc1ccc(C(=O)N2CCn3c2nc2ccccc23)cc1 | 0 | 5 | -108 | 0 | -73 | -17
CSCC[C@H](NC(=O)N1CCn2c1nc1ccccc12)C(=O)N1CCCCC1 | -6 | nt | -1 | nt | -19 | nt
CCOC(=O)C1(CC2CC2)CCN(Cc2ccc(OC)cc2F)CC1 | 0 | 80* | 2 | -1 | 1 | 9
Cc1nc(-c2ccccc2)cc(N2CCCC2)n1 | 8 | 0 | -35 | -1 | 4 | -1
CCN(CC)CCOC(=O)c1ccc(NC(=O)CCCN2C(=O)S/C(=C/c3ccc(OC)cc3)C2=S)cc1 | -2 | nt | 97* | nt | 46 | nt
CCN1CCN(C(=O)Nc2cccc3ccccc23)CC1 | 2 | 3 | -31 | 0 | -20 | 57*
